The source made the active and inactive calls. The calls were made as follows: active = hit-call score of the fitted dose curve at least 0.9, where 1 is the maximum; inactive = score below 0.9.
How the values were obtained:
Settings in all cases: primary human HUVEC with PBMC; actives raise or lower the signal
[1] = read-out: Interleukin-1 alpha (IL1a), IL1A (gene 3552); assay: BSK_LPS_IL1a: BioMAP Diversity Plus: LPS Assay for Interleukin-1 alpha (IL1a) Biomarker Activity (AID 2283080)
How it was run: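 Human umbilical vein endothelial cells co-cultured with PBMC and stimulated with LPS; IL-1a measured by ELISA 24 h after dosing. Bidirectional fitting against DMSO; cytotoxicity checked by SRB staining in parallel cultures.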

[2] = read-out: Monocyte Chemoattractant Protein-1 (MCP1), CCL2 (gene 6347); assay: BSK_LPS_MCP1: BioMAP Diversity Plus: LPS Assay for Monocyte Chemoattractant Protein-1 (MCP1) Biomarker Activity (AID 2283081);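 as to AC50: secreted MCP-1 protein quantified by ELISA in culture supernatant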
How it was run: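 Human umbilical vein endothelial cells co-cultured with PBMC, LPS-stimulated; secreted MCP-1 measured by ELISA 24 h after compound addition. Bidirectional curve fitting against DMSO baseline; SRB total-protein staining in parallel cultures for cytotoxicity.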

[3] = read-out: Macrophage colony-stimulating factor (MCSF), CSF1 (gene 1435); assay: BSK_LPS_MCSF: BioMAP Diversity Plus: LPS Assay for Macrophage colony-stimulating factor (MCSF) Biomarker Activity (AID 2283083)
How it was run: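 HUVEC–PBMC co-culture, M-CSF measured by ELISA 24 h after chemical dosing. Fitted in both directions relative to DMSO as negative control; overt cytotoxicity assessed by SRB total-protein staining in parallel cultures.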

[4] = read-out: Tissue Factor, F3 (gene 2152); assay: BSK_LPS_TissueFactor: BioMAP Diversity Plus: LPS Assay for Tissue Factor Biomarker Activity (AID 2283084)
How it was run: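 Human umbilical vein endothelial cells co-cultured with PBMC were dosed with compound. Cell-surface CD142 was measured by ELISA 24 h later. Activity was fitted bidirectionally against DMSO, with SRB total-protein staining in parallel cultures for cytotoxicity.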

[5] = read-out: Tumor necrosis factor (Homo sapiens) (UniProt P01375); assay: BSK_LPS_TNFa: BioMAP Diversity Plus: LPS Assay for Tumour Necrosis Factor alpha (TNFa) Biomarker Activity (AID 2283085);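 as to AC50: TNFa protein level quantified by ELISA in the co-culture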
How it was run: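 Human umbilical vein endothelial cells co-cultured with PBMC and stimulated with LPS. TNFa was measured by ELISA 24 h after chemical dosing, fitted bidirectionally relative to DMSO.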

[6] = read-out: Vascular cell adhesion molecule 1 (VCAM1), VCAM1 (gene 7412); assay: BSK_LPS_VCAM1: BioMAP Diversity Plus: LPS Assay for Vascular cell adhesion molecule 1 (VCAM1) Biomarker Activity (AID 2283086)
How it was run: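 Human umbilical vein endothelial cells co-cultured with PBMC and stimulated with LPS; VCAM-1 measured by ELISA 24 h after dosing. Bidirectional curve fitting against DMSO baseline; cytotoxicity tracked in parallel by SRB total-protein staining.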

CD38, CD38 (gene 952) = assay: BSK_SAg_CD38: BioMAP Diversity Plus: SAg Assay for CD38 Biomarker Activity (AID 2283087)
How it was run: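 Human HUVEC plus PBMC co-culture stimulated with superantigen; CD38 measured by ELISA 24 h after chemical dosing. Fluorescence read-out, bidirectional fit against DMSO; cytotoxicity tracked in parallel by SRB and Alamar Blue.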

CD40, CD40 (gene 958) = assay: BSK_SAg_CD40: BioMAP Diversity Plus: SAg Assay for CD40 Biomarker Activity (AID 2283088)
How it was run: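 HUVEC plus PBMC co-culture, superantigen-activated, with CD40 read by ELISA 24 h after dosing. Curves fitted in both directions against DMSO. Overt cytotoxicity checked by parallel SRB total-protein staining.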

CD69, CD69 (gene 969) = assay: BSK_SAg_CD69: BioMAP Diversity Plus: SAg Assay for CD69 Biomarker Activity (AID 2283089);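 as to AC50: cell surface CD69 protein quantified by ELISA with fluorescence detection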
How it was run: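 Values derive from bidirectional fitting relative to DMSO vehicle. Cells: umbilical vein endothelium plus peripheral blood mononuclear cells, treated 24 h before fluorescent ELISA for CD69.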

[7] = BSK_LPS_PGE2: BioMAP Diversity Plus: LPS Assay for Prostaglandin E2 (PGE2) Biomarker Activity (AID 2283082)
How it was run: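 HUVEC plus human PBMC co-culture stimulated with LPS; secreted PGE2 quantified by ELISA 24 h after chemical dosing. Activity fitted bidirectionally against DMSO baseline; parallel SRB staining (0.1% SRB after 10% TCA fixation, 560 nm) flags overt cytotoxicity.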

Measured: AC50

Tumor necrosis factor (Homo sapiens), sequence (P01375 whole entry, looked up): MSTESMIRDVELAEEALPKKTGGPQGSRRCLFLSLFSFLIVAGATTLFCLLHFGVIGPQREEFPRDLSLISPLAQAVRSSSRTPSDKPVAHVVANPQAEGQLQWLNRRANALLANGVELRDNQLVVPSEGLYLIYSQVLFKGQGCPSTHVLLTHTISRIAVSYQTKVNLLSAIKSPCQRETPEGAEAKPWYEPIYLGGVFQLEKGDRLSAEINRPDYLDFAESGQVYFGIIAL

Oc1c(Cl)cc(Cl)c(Cl)c1Cl
inactive: [1] | [5]
active: [2] 31.5 µM | [3] 26 µM | [4] 20 µM | [6] 20 µM | CD38, CD38 (gene 952) 20 µM | CD40, CD40 (gene 958) 20 µM | CD69, CD69 (gene 969) 27.8 µM

C1CNCCN1
not listed: [7]
inactive: all other assays above

Nc1nc(N)nc(-c2ccccc2)n1
inactive: all assays above

O=C(Oc1ccccc1)c1ccccc1C(=O)Oc1ccccc1
active: CD38, CD38 (gene 952) 29.7 µM | CD69, CD69 (gene 969) 24.1 µM
not listed: CD40, CD40 (gene 958)
inactive: all other assays above

CCOC(=O)C1=NOC(c2ccccc2)(c2ccccc2)C1
inactive: all assays above

CC1(C)CC(O)CC(C)(C)N1[O]
inactive: all assays above

C=CCCCCCCCCC=O
inactive: all assays above

CC/C=C\CCOC(=O)c1ccccc1O
inactive: [7]
active: [1] 29.6 µM | [2] 32.8 µM | [3] 33 µM | [4] 33 µM | [5] 31.5 µM | [6] 37.9 µM | CD38, CD38 (gene 952) 31 µM | CD40, CD40 (gene 958) 33.6 µM | CD69, CD69 (gene 969) 20 µM

CCOC(=O)C1=NN(c2ccc(Cl)cc2Cl)C(C)(C(=O)OCC)C1 (centres undefined)
not listed: [7]
inactive: all other assays above

CC(C)[N+](C)(CCOC(=O)C1c2ccccc2Oc2ccccc21)C(C)C
inactive: all assays above

CCc1cccc(C)c1N(C(=O)CS(=O)(=O)O)C(C)COC (centres undefined)
inactive: all assays above

O=C(O)C(F)(F)C(F)(F)C(F)(F)C(F)(F)C(=O)O
inactive: all assays above

CC(CCC(=O)O)(c1ccc(O)cc1)c1ccc(O)cc1
not listed: [7]
inactive: all other assays above

CCCCCCCCCCCC(C)=O
inactive: [1] | [2] | [3] | [4]
active: [5] 29.2 µM | [6] 30.8 µM | CD38, CD38 (gene 952) 31.6 µM | CD40, CD40 (gene 958) 30 µM | CD69, CD69 (gene 969) 31.1 µM

Reference: PubChem BioAssay (EPA / NIEHS)
